Drawing on PubChem BioAssay (EPA / NIEHS), this text covers outcome and AC50 for eleven compounds.

Records with an inconclusive call do not appear. More than one record can exist for a structure, and the calls need not agree. Activity calls are given as the source filed them. Rule for the calls, unless noted: active = hit-call score of the fitted dose curve at least 0.9, where 1 is the maximum; inconclusive = response in the unintended direction; inactive = score below 0.9.

In experiment [1] the target is Steroid hormone receptor ERR1 (Homo sapiens) (UniProt P11474). Description: ATG_ERRa_TRANS: Attagene TRANS-FACTORIAL HepG2 Assay for human Estrogen-Related Receptor alpha (ERRa) (AID 2282971). The note with it: HepG2 Attagene TRANS reporter, ERRa transactivation. The method in brief: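 Reporter transcripts from ERRa-Gal4 chimera activity measured in transiently transfected human HepG2 cells 24 hours after dosing, using RT-PCR with 6-FAM primer extension, HpaI digestion and capillary electrophoresis; DMSO is baseline.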

The target in experiment [2] is Estrogen-related receptor gamma (Homo sapiens) (UniProt P62508). The experiment can be described thus: ATG_ERRg_TRANS: Attagene TRANS-FACTORIAL HepG2 Assay for human Estrogen-Related Receptor gamma (ERRg) (AID 2282977).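 Note: hits increase reporter signal over DMSO so potencies reflect activators.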 The note with it: HepG2 Attagene TRANS reporter, ERRg transactivation. In a few lines: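 Readout: fluorescent reporter-mRNA fragments resolved by capillary electrophoresis after RT-PCR and HpaI cut. Cells: transiently transfected HepG2 carrying GAL4-UAS reporters driven by exogenous NR-Gal4 chimeras, dosed 24 h. Activity fitted upward relative to DMSO baseline.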

Experiment [3] addresses Estrogen receptor beta (Homo sapiens) (UniProt Q92731). The experiment can be described thus: OT_ER_ERbERb_1440: Odyssey Thera (OT) 24-hour HEK293T Protein-Complementation Assay for Estrogen Receptor-beta/-beta Homodimer (AID 2283380).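 Note: scored as signal increase over DMSO baseline for both agonists and antagonists.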 The method in brief: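 Fluorescence increase, nuclear for agonists or whole-cell for antagonists, relative to DMSO vehicle, quantified by laser scanning cytometer after fixation and Draq5 staining. Readout from 24 h treatment of HEK293T cells carrying complementation-paired ER beta LBD (aa 310-547).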

Experiment [4] deals with Retinoic acid receptor RXR-alpha (Homo sapiens) (UniProt P19793). The experiment can be described thus: OT_NURR1_NURR1RXRa_1440: Odyssey Thera (OT) 24-hour HEK293T Protein Complementation Assay for Nurr1/retinoid X receptor (RXR) (AID 2283386). In a few lines:
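Fluorescence PCA read-out; HEK293T; 24 h post-dose; bait/prey fused to reporter fragments; gain-of-signal fit vs DMSO negative control.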

Experiment [5] has as its target Peroxisome proliferator-activated receptor gamma (Homo sapiens) (UniProt P37231). The experiment can be described thus: OT_PPARg_PPARgSRC1_1440: Odyssey Thera (OT) 24-hour Protein-Complementation Assay for Peroxisome Proliferator-activated Receptor Gamma/ SRC-1 Co-activator (AID 2283388).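 Note: nuclear to cytoplasmic ratio of reconstituted Venus YFP fluorescence in fixed imaged cells.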 In a few lines: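 Readout is the 488 nm N/C fluorescence ratio from fixed, Draq5-stained HEK293T cells after 24 h compound exposure. Cells carried transiently transfected PPARg and SRC-1 fused to Venus fragments, transfected 48 h before treatment.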

Experiment [6] in a line: ACEA_AR_agonist_AUC_viability: ACEA Biosciences xCELLigence Real-Time Cell Analysis on Androgen Receptor Agonism for Viability (AID 2283775).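 For AC50: viability read 80 hours after compound addition.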 In a few lines:
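Viability endpoint from xCELLigence impedance in 22Rv1 prostate cells at 80 h. Eight-point series, 100 uM maximum final.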

The nature of experiment [7]: ACEA_AR_antagonist_AUC_viability: ACEA Biosciences xCELLigence Real-Time Cell Analysis on Androgen Receptor Antagonism for Viability (AID 2283776).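 Note: 22Rv1 human prostate cancer cells growing on impedance electrode plates; hits lower the growth signal relative to DMSO meaning cytotoxicity.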 The method in brief: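 Impedance read-out (RT-CES): area under growth curve at 80 h post-dose, loss of signal scored vs DMSO baseline. 22Rv1 cells; 8-pt 1:4 series, top 100 uM final, ≤0.5% DMSO; biological duplicate.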
Experiment [8] in a line: ACEA_ER_AUC_viability: ACEA Biosciences xCELLigence Real-Time Cell Analysis on Estrogen Receptor Agonism for Viability (AID 2283782).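 Note: hit means loss of impedance signal meaning reduced cell growth or viability.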 The method in brief:
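Viability endpoint: reduced impedance area under the curve relative to DMSO, recorded by real-time electrode sensing over ~80 h of continuous exposure. Duplicate plates of T47D in hormone-depleted medium; eight concentrations, 1:4 dilutions, 100 uM maximum.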

Experiment [9] is described as follows: CCTE_Harrill_HTTr_Viability_MCF7: CCTE's 6-hour Cell Viability Assessment for the High-Throughput Transcriptomics (HTTr) Platform, in MCF-7 cells cultured in DMEM + 10% fetal bovine serum, Harrill Lab (AID 2284010; active = hit-call score of the fitted dose curve at least 0.9, where 1 is the maximum; inactive = score below 0.9). In a few lines:
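PI exclusion, high-content imaging; 8-pt dilution series, 6 h exposure; bidirectional fit vs DMSO (neg. ctrl/baseline); gain of signal = loss of membrane integrity.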

The nature of experiment [10]: BSK_3C_uPAR: BioMAP Diversity Plus: 3C Assay for Urokinase-type plasminogen activator receptor (uPAR) Biomarker Activity (AID 2282998; active = hit-call score of the fitted dose curve at least 0.9, where 1 is the maximum; inactive = score below 0.9). The note with it: BioMAP 3C HUVEC, uPAR biomarker ELISA; actives raise or lower the signal. In a few lines: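 Readout: ELISA for surface uPAR. System: human umbilical vein endothelial primary cells, 24 h after chemical exposure. Analysis: bidirectional fit, DMSO baseline.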

Read-out in experiment [11]: Monocyte Chemoattractant Protein-1 (MCP1), CCL2 (gene 6347)
The experiment can be described thus: BSK_4H_MCP1: BioMAP Diversity Plus: 4H Assay for Monocyte Chemoattractant Protein-1 (MCP1) Biomarker Activity (AID 2283018; active = hit-call score of the fitted dose curve at least 0.9, where 1 is the maximum; inactive = score below 0.9). The note with it: primary human endothelial cells (HUVEC); actives raise or lower the signal. In a few lines: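 HUVEC primary cells, 24 h post-dose, MCP-1 by ELISA. Gain or loss of signal fitted bidirectionally vs DMSO baseline. Cytotoxicity: SRB stain (0.1% after 10% TCA fixation), read 560 nm, parallel cultures.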

Read-out in experiment [12]: Monokine induced gamma interferon (MIG), CXCL9 (gene 4283)
The experiment can be described thus: BSK_3C_MIG: BioMAP Diversity Plus: 3C Assay for Monokine induced gamma interferon (MIG) Biomarker Activity (AID 2283021; active = hit-call score of the fitted dose curve at least 0.9, where 1 is the maximum; inactive = score below 0.9). The note with it: primary human endothelial cells (HUVEC); actives raise or lower the signal. The method in brief: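 HUVEC, 3C system; 24 h chemical exposure; MIG by ELISA; bidirectional fit vs DMSO baseline.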

Read-out in experiment [13]: Urokinase-type plasminogen activator receptor (uPAR), PLAUR (gene 5329)
The experiment can be described thus: BSK_4H_uPAR: BioMAP Diversity Plus: 4H Assay for Urokinase-type plasminogen activator receptor (uPAR) Biomarker Activity (AID 2283030; active = hit-call score of the fitted dose curve at least 0.9, where 1 is the maximum; inactive = score below 0.9). The note with it: primary human endothelial cells (HUVEC); actives raise or lower the signal. In a few lines:
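uPAR level read by ELISA on HUVEC cultures (BioMAP 4H) 24 h post-dosing, analyzed for gain or loss relative to DMSO. Parallel SRB staining assessed overt cytotoxicity.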

Read-out in experiment [14]: Plasminogen activator inhibitor-1 (PAI1), SERPINE1 (gene 5054)
The experiment can be described thus: BSK_BE3C_PAI1: BioMAP Diversity Plus: BE3C Assay for Plasminogen activator inhibitor-1 (PAI1) Biomarker Activity (AID 2283037; active = hit-call score of the fitted dose curve at least 0.9, where 1 is the maximum; inactive = score below 0.9). The note with it: primary human bronchial epithelial cells; actives raise or lower the signal. In a few lines:
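ELISA read-out of PAI-1 from human bronchial epithelial primary cells, 24 h post-dosing; bidirectional curve fit vs DMSO baseline, gain or loss of signal scored.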

Read-out in experiment [15]: Tissue plasminogen activator (tPA), PLAT (gene 5327)
Description: BSK_BE3C_tPA: BioMAP Diversity Plus: BE3C Assay for Tissue plasminogen activator (tPA) Biomarker Activity (AID 2283041; active = hit-call score of the fitted dose curve at least 0.9, where 1 is the maximum; inactive = score below 0.9;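 note: tPA level quantified by ELISA one day after compound addition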). The note with it: primary human bronchial epithelial cells; actives raise or lower the signal. The method in brief:
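ELISA read-out of tPA on human primary bronchial epithelial cells, 24 h post-dosing; bidirectional fit vs DMSO negative control/baseline.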

Read-out in experiment [16]: Thrombomodulin, THBD (gene 7056)
The experiment can be described thus: BSK_CASM3C_Thrombomodulin: BioMAP Diversity Plus: CASM3C Assay for Thrombomodulin Biomarker Activity (AID 2283051; active = hit-call score of the fitted dose curve at least 0.9, where 1 is the maximum; inactive = score below 0.9;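 note: thrombomodulin protein level measured by ELISA 24 h after dosing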). The note with it: primary human coronary artery smooth muscle cells; actives raise or lower the signal.

The target in experiment [17] is Retinoic acid receptor RXR-alpha (Homo sapiens) (UniProt P19793). The experiment can be described thus: OT_NURR1_NURR1RXRa_0480: Odyssey Thera (OT) 8-hour HEK293T Protein Complementation Assay for Nurr1/retinoid X receptor (RXR) (AID 2283385). In a few lines: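 Read-out: fluorescence from protein-fragment complementation between Nurr1 and RXRα in human HEK293T cells, 8 h after dosing. DMSO served as negative control; increased signal counted as activity.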

Experiment [18] deals with Estrogen receptor beta (Homo sapiens) (UniProt Q92731). The experiment can be described thus: OT_ER_ERbERb_0480: Odyssey Thera (OT) 8-hour HEK293T Protein-Complementation Assay for Estrogen Receptor-beta/-beta Homodimer (AID 2283357).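 Note: active means signal gain over DMSO baseline.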 In a few lines:
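ER-beta LBD homodimer PCA stably expressed in HEK293T; 8 h compound exposure, then formaldehyde fixation and Draq5 staining. Gain in nuclear/cytoplasmic fluorescence intensity versus DMSO vehicle, read on laser scanning cytometer.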

Experiment [19] is described as follows: ATG_ERE_CIS: Attagene CIS-FACTORIAL HepG2 Assay for Estrogen Response Element (ERE) (AID 2282940; active = hit-call score of the fitted dose curve at least 0.9, where 1 is the maximum; inactive = score below 0.9). The note with it: HepG2 ERE cis-reporter, Attagene RNA transcript; actives raise or lower the signal. In a few lines:
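Measuring endogenous transcription factor output, the assay doses transfected HepG2 cells for 24 hours and quantifies reporter transcripts by fluorescent RT-PCR and capillary electrophoresis, with DMSO as baseline.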

Chain of Steroid hormone receptor ERR1 (Homo sapiens) (P11474 whole entry, looked up, the tested form may be a part): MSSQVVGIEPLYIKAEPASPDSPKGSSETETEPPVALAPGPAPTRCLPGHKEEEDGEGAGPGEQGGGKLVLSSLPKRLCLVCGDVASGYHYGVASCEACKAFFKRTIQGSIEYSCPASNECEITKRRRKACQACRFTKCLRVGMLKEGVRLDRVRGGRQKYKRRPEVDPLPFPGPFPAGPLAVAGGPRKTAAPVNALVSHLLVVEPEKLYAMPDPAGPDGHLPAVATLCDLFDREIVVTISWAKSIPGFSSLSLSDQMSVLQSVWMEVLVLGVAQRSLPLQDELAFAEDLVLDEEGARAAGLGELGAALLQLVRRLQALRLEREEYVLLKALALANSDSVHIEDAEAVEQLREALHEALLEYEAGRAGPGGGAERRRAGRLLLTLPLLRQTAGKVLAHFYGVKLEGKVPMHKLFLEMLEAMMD
Chain of Retinoic acid receptor RXR-alpha (Homo sapiens) (P19793 whole entry, looked up, the tested form may be a part): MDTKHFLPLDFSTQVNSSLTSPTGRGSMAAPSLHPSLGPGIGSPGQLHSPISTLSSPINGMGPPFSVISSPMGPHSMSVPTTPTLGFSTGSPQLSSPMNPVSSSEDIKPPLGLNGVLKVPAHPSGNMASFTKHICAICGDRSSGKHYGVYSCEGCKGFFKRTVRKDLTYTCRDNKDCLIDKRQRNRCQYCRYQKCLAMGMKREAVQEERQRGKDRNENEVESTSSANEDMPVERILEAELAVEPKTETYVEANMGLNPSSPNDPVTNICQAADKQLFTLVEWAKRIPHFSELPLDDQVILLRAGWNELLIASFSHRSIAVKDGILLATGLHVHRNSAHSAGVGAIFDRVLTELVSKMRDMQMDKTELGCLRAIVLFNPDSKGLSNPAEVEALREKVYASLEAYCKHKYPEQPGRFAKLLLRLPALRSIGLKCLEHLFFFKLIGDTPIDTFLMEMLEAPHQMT
Chain of Peroxisome proliferator-activated receptor gamma (Homo sapiens) (P37231 whole entry, looked up, the tested form may be a part): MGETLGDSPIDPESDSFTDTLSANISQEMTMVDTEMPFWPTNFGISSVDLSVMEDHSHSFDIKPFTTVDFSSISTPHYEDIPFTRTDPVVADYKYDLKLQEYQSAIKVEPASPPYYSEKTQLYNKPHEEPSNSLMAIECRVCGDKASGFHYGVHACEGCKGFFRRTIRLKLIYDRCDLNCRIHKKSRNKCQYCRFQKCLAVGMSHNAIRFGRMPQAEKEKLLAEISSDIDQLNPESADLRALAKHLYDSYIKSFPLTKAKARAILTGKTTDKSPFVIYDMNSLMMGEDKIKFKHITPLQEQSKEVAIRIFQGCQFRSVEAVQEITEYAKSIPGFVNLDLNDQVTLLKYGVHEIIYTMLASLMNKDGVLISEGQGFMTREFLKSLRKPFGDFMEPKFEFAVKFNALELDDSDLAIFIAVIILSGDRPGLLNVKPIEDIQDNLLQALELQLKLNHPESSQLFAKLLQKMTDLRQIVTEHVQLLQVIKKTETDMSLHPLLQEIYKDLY
Chain of Estrogen receptor beta (Homo sapiens) (Q92731 whole entry, looked up, the tested form may be a part): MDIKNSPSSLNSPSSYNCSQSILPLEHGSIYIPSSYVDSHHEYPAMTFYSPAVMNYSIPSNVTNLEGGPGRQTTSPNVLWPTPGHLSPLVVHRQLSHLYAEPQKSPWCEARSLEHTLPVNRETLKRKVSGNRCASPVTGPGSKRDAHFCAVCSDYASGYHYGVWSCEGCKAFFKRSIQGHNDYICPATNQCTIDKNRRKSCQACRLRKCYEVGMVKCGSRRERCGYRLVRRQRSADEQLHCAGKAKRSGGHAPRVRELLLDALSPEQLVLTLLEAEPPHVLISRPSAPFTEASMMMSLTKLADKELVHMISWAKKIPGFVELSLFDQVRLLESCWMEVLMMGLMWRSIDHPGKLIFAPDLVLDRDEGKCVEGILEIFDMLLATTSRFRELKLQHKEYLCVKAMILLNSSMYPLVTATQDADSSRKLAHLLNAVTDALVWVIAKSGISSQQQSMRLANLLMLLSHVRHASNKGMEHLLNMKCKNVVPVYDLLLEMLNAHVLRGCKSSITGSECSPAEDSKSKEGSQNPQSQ
Chain of Estrogen-related receptor gamma (Homo sapiens) (P62508 whole entry, looked up, the tested form may be a part): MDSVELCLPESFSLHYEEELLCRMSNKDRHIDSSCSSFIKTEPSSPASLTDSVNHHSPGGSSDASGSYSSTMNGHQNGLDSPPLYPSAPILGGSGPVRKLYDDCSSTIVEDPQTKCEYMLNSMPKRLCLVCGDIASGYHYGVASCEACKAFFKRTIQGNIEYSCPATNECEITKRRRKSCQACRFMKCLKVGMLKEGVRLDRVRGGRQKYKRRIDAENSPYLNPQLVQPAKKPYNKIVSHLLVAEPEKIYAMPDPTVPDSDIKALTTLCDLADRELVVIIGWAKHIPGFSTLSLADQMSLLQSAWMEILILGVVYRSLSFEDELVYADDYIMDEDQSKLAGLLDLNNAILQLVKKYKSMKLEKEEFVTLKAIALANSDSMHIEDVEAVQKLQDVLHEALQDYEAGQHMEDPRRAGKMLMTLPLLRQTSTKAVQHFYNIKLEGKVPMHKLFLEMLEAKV

With `O=C=Nc1ccccc1`, the compound was classed as inactive in experiment [1], in experiment [2], in experiment [3], in experiment [4], in experiment [5] and in experiment [6]. Also, the outcome in experiment [7], in experiment [8] and in [9] was inactive.

Turning to `N#CCCCCC#N`, the outcome in [10], in experiment [11], in [12], in experiment [13], in experiment [14] and in experiment [15] was inactive. Moreover, the result in experiment [16], in [17], in [5], in [7] and in experiment [9] was inactive.

As to `C#CC1(O)CCCCC1`, the compound was called inactive in experiment [1] and in experiment [2]. In experiment [8], the AC50 is 61.7 µM (active).

For the compound `CC(=O)C=Cc1ccccc1`, the compound was called inactive in experiment [18], in experiment [3], in [4] and in experiment [5]. The AC50 in experiment [17] was 1.12 µM (active).

Turning to `Nc1c(Cl)c(Cl)c(Cl)c(Cl)c1Cl`, the outcome in [8] was inactive.

As to `CC1CCCC1.[C-]#[O+].[C-]#[O+].[C-]#[O+].[Mn]`, the call in experiment [17], in experiment [4], in experiment [5] and in experiment [6] was inactive.

For the compound `Oc1ccc(Cl)cc1`, the compound was called inactive in experiment [17], in [4], in experiment [5], in experiment [7] and in experiment [9].

`C[N+](C)(C)CC(=O)O`: in experiment [19], the call was inactive.

Take `CNC(=O)Oc1cc(C)c(SC)c(C)c1`: the AC50 in [19] is 26.5 µM (active). The outcome in experiment [10], in [11], in [12], in experiment [13], in experiment [14] and in experiment [15] was inactive. For the same compound, the outcome in experiment [16] and in experiment [9] was inactive.

`CC1(C)[C@H](C(=O)O[C@H](C#N)c2cccc(Oc3ccccc3)c2)[C@@H]1C=C(Br)Br`: the call in [1], in experiment [10], in experiment [11], in experiment [12], in [13] and in [14] was inactive. The outcome in experiment [15], in experiment [16], in [18], in [3], in experiment [17] and in experiment [5] was inactive. For the same compound, the result in experiment [6], in experiment [7] and in experiment [9] was inactive. The concentration at half-maximal activity (AC50) is 0.0401 µM (active) in experiment [10]; 0.252 µM (active) in experiment [11]; 5.23 µM (active) in experiment [13]; 8.23 µM (active) in experiment [16]; 50 µM (active) in [6]; 50 µM (active) in experiment [7]. Also, in experiment [8], the AC50 was 72.7 µM (active).

In the case of `O=[N+]([O-])c1ccc(Cl)cc1`, the result in experiment [10], in experiment [11], in [12], in experiment [13], in [14] and in experiment [15] was inactive. The result in [16], in experiment [18], in [3], in [4], in experiment [6] and in experiment [8] was inactive.
